Measured values published in the supplement of paper PMC7411640.
Structures can show the parent of a compound that is named as a salt.

Each compound was assayed on MDA-MB-468 (assay: phospho-S6 immunofluorescence (DAPI-normalised), per-plate z-score; higher = higher phospho-S6 signal (less pathway suppression)). Details: co-treatment: GDC0941 450 nM; 24 h.
Method: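 GPCR-targeted compound library (MedChemExpress HY-L006) tested on MDA-MB-468 PTEN-null TNBC cells in 384-well plates at 0.1, 1 or 10 uM, combined with vehicle, GDC0941 450 nM or lapatinib 1 uM, for 24 h. Phospho-S6 (S240/244) immunofluorescence normalised to DAPI and expressed as a per-plate z-score; values are the mean of biological triplicates.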

**Q.** How did the “phospho-S6 immunofluorescence (z-score)” value turn out when CCCc1nc2c(C)cc(-c3nc4ccccc4n3C)cc2n1Cc1ccc(-c2ccccc2C(=O)O)cc1 [Telmisartan] (compound 10 µM) was run?
**A.** The value was 0.54.

**Q.** For CC1CCN(CC[C@H]2CCCN2S(=O)(=O)c2cccc(O)c2)CC1 (compound 10 µM), which “phospho-S6 immunofluorescence (z-score)” value is on record?
**A.** The value was 0.86.

**Q.** For COc1ccc2[nH]cc(CCNC(C)=O)c2c1 [Melatonin] (compound 10 µM), which “phospho-S6 immunofluorescence (z-score)” value is on record?
**A.** Its value is -1.25.

**Q.** With CC(=O)Oc1cc2c(s1)CCN(C(C(=O)C1CC1)c1ccccc1F)C2 (stereo unspecified) [Prasugrel] (compound 10 µM) as the compound, how does the “phospho-S6 immunofluorescence (z-score)” value read?
**A.** Its value is -1.29.

**Q.** With CCn1c(=O)c2c(nc(/C=C/c3ccc(OC)c(OC)c3)n2C)n(CC)c1=O [Istradefylline] (compound 10 µM) as the compound, how does the “phospho-S6 immunofluorescence (z-score)” value read?
**A.** Its value is 0.2.

**Q.** With CC(C)NCC(O)COc1ccc(CCOCC2CC2)cc1 (stereo unspecified) [Betaxolol (hydrochloride)] (compound 10 µM) as the compound, how does the “phospho-S6 immunofluorescence (z-score)” value read?
**A.** Its value is 0.79.

**Q.** CC[C@@H]1C(=O)OC[C@@H]1Cc1cncn1C [Pilocarpine (Hydrochloride)] (compound 10 µM) was tested. Which “phospho-S6 immunofluorescence (z-score)” value did it give?
**A.** The value was -0.79.

**Q.** For CC(=O)OCC(=O)[C@@]12N=C(C)O[C@@H]1C[C@H]1[C@@H]3CCC4=CC(=O)C=C[C@]4(C)[C@H]3[C@@H](O)C[C@@]12C [Deflazacort] (compound 10 µM), which “phospho-S6 immunofluorescence (z-score)” value is on record?
**A.** Its value is -0.99.

**Q.** Which “phospho-S6 immunofluorescence (z-score)” value does the source give for CC1(C)O[C@@H]2[C@@H](CO[C@@]3(COS(N)(=O)=O)OC(C)(C)O[C@@H]23)O1 [Topiramate] (compound 10 µM) here?
**A.** Its value is -0.24.

**Q.** O=C(Nc1cccc(Cl)c1)c1ccccn1 (compound 10 µM) was tested. Which “phospho-S6 immunofluorescence (z-score)” value did it give?
**A.** Its value is -1.46.

**Q.** For CN1CCN(C2=Nc3cc(Cl)ccc3Nc3ccccc32)CC1 [Clozapine] (compound 10 µM), which “phospho-S6 immunofluorescence (z-score)” value is on record?
**A.** The value was -0.16.
